The record followed here is PubChem BioAssay (NCATS).

Where “and” joins values, the source holds several entries; their conditions need not be identical. Identical values can stand only once. A number with no mark means an inactive call. Records with an inconclusive call do not appear. Calls of active or inactive are those of the source. Unless noted, calls come from the whole dose curve; as a rule, active = well fitted curve in the direction sought with a large enough effect; inconclusive = small, poorly fitted or top-dose-only effect, or another doubt; inactive = no such curve, though single readings can be large; an effect the other way counts as inactive or inconclusive. Bounds are passed on as bounds.

Assay [1] in a line: AP1 Signaling Pathway (AID 357; active = well fitted curve in either direction with a large enough effect, not every such curve was filed as active; note: % is set by controls: 0 for no effect and ±100 for the full control effect). Conditions: ME-180 AP-1-bla reporter, EGF-induced, beta-lactamase ratio, 5 h; at 7.69 µM (top of the series) unless noted. The method in brief:
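AP-1-bla ME-180 cells with beta-lactamase reporter under AP-1 response element, stimulated with EC50 EGF; compounds titrated, 5 hours at 37 degrees Celsius. CCF4 read at 460/530 nm ratio; positive and negative modulators judged by AC50.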

Assay [2] can be described thus: Cell Viability - BJ (AID 421; calls by dose curve;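 note: potency is the fitted concentration of half-maximal effect; cells exposed to compound for 40 hours at 37 °C before readout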). The following applies: BJ fibroblast viability, qHTS. The gist of the method:
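Quantitative HTS: ATP depletion in BJ cells after 40 hr compound exposure in complete culture medium, detected with CellTiter-Glo; AC50 from standard Hill fits.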

Assay [3] in a line: Cell Viability - Hek293 (AID 427;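 active = compounds whose dose-response curve shows a full or clear partial loss of cell viability, called from curve shape rather than a numeric limit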;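 note: potency is the fitted concentration of half-maximal effect; cells exposed to compound for 40 hours at 37 °C before reading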). The following applies: qHTS. The method in brief: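 AC50 values derive from Hill-modelled concentration-response of ATP-based luminescence, normalized between DMSO-only and 100 uM tamoxifen controls. Cells were exposed in complete culture medium for 40 hr at 37 °C before detection.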
Assay [4] in a line: Cell Viability - HepG2 (AID 433; calls by dose curve;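 note: potency is the fitted concentration of half-maximal effect; potency for ATP loss meaning cytotoxicity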). The following applies: qHTS. The method in brief: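 HepG2 cells, 1500 per well, treated 40 hr at 37 °C in complete medium; viability from intracellular ATP by CellTiter-Glo luminescence. Normalized to DMSO and 100 uM tamoxifen; AC50 from Hill fit of qHTS concentration-response.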
In general terms: qHTS replaces the single test concentration by a dilution series.

Assay [5] can be described thus: Cell Viability - MRC5 (AID 434; calls by dose curve;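 note: potency is the fitted concentration of half-maximal effect; potency reflects cytotoxicity seen as loss of intracellular ATP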). Conditions: MRC5 lung fibroblast viability, qHTS. The gist of the method: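 MRC5 normal human lung fibroblasts, 1500 cells/well, exposed to compound for 40 hr at 37 C. Cellular ATP was read by CellTiter-Glo luminescence; data normalized to DMSO and 100 uM tamoxifen, with AC50 from Hill fits.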
Assay [6] is described as follows: Cell Viability - SK-N-SH (AID 435; calls by dose curve;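 note: potency is the fitted concentration of half-maximal effect; compound exposure lasted 40 h at 37 °C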). The following applies: SK-N-SH neuroblastoma cell viability qHTS. The method in brief: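 SK-N-SH neuroblastoma cells (1500/well) treated 40 h at 37 °C in complete medium; viability read as cellular ATP by CellTiter-Glo luminescence. Normalized to DMSO and 100 uM tamoxifen; AC50 from Hill fits of qHTS concentration-response.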

Assay [7] is described as follows: NFAT Signaling Pathway (AID 444; active = well fitted curve in either direction with a large enough effect, not every such curve was filed as active;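 note: carbachol stimulus at about its EC50 of 1 µM final; % is set by controls: 0 for no effect and ±100 for the full control effect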). Conditions: Jurkat NFAT-bla M1, carbachol, beta-lactamase ratio, 5 h; at 7.69 µM (top of the series) unless noted. The gist of the method: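 Jurkat cells with NFAT-driven β-lactamase reporter and co-expressed M1 receptor, stimulated with carbachol (final 1 uM, ~EC50), compound titration, 5 h at 37 °C. CCF4 loaded 1 h at RT; 460/530 nm ratio gave %activity and AC50.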

Assay [8] is described as follows: Stat Signaling Pathway (AID 446; active = well fitted curve in either direction with a large enough effect, not every such curve was filed as active;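 note: ME-180 cervical cancer cells given 40 pM IL-6 alongside compound; SIE-controlled beta-lactamase reporter measured as 460/530 nm FRET emission ratio; % is set by controls: 0 for no effect and ±100 for the full control effect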). The following applies: ME-180 (cervical carcinoma) SIE beta-lactamase reporter, IL-6 stimulated, 5 h; at 7.69 µM (top of the series) unless noted. The method in brief:
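IL-6/STAT signaling read in ME-180 cells via an SIE beta-lactamase reporter. Stimulus was 40 pM IL-6 (its AC50) for 5 hrs, so both activation and inhibition register.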

Assay [9] addresses Mitogen-activated protein kinase 10 (Mus musculus) (UniProt Q61831). Kind of assay: JNK3 AlphaScreen Assay (AID 530; active = well fitted curve in either direction with a large enough effect, not every such curve was filed as active;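 note: kinase came from lysate of stimulated human HepG2 cells; signal reports phosphorylation of biotinylated GST-cJun 1-79 at Ser73 with 10 µM ATP; % is set by controls: 0 for no effect and ±100 for the full control effect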). The method in brief:
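Pre-activated (IL-1β/TNFα) JNK3 in HepG2 lysates phosphorylates biotin-GST-cJun(1-79), 10 uM ATP; anti-phospho-cJun(Ser73) AlphaScreen read at room temperature, pH 7.6 Tris buffer. Compounds pre-incubated 15 min as titrations.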

Assay [10] can be described thus: Cell Viability - N2a (AID 540).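 Note: plate controls were DMSO alone for no effect and tamoxifen control for full effect; nearly all actives have a fitted effect of over 45% in size.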 The method in brief: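 Mouse neuroblastoma N2a cells, 1500/well, exposed to compounds 40 h at 37 °C in complete medium. Viability measured as cellular ATP by CellTiter-Glo luminescence; AC50 from Hill fits of concentration-response.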
Assay [11] can be described thus: Cell Viability - NIH 3T3 (AID 541).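 Note: plate controls were DMSO alone for no effect and tamoxifen positive control for full effect; nearly all actives have a fitted effect of over 25% in size.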 The method in brief:
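Mouse NIH 3T3 fibroblasts, 1000 cells/well, rested 5 hr at 37 °C, then exposed to compound for 40 hr at 37 °C in complete medium. Viability read as intracellular ATP by CellTiter-Glo luminescence; AC50 from Hill-equation fits of concentration-response data.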

A short description of assay [12]: Cell Viability - SH-SY5Y (AID 544).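 Note: 0% = DMSO alone and -100% = 100 µM tamoxifen; nearly all actives have a fitted effect of over 55% in size.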 The gist of the method: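 SH-SY5Y human neuroblastoma cells (1500/well) incubated 5 h, then compound-treated 40 h at 37 °C in complete medium. Viability read as intracellular ATP by CellTiter-Glo luminescence after 20 min; AC50 from Hill-equation fits of qHTS concentration-response.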
The nature of assay [13]: Cell Viability - Renal Proximal Tubule (AID 545).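 Note: 0% = DMSO only and -100% = 100 µM tamoxifen; nearly all actives have a fitted effect of over 40% in size.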 The method in brief:
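Rat renal proximal tubule primary cells, 1000/well, exposed to compounds for 40 hr at 37 °C in complete medium; cellular ATP read by CellTiter-Glo luminescence. AC50 from concentration-response fitted with standard Hill equation.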

Assay [14] can be described thus: Cell Viability - Mesenchymal (AID 546).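 Note: potency is the fitted concentration of half-maximal effect; cells exposed to compound for 40 hours before reading.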 The gist of the method:
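Human kidney mesenchymal cells from normal renal glomeruli, 1000 cells/well, rested 5 hr at 37 °C, then treated 40 hr at 37 °C in complete medium. Cellular ATP read by CellTiter-Glo luminescence; AC50 from Hill-equation fits.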

For assay [15], the target named is 3',5'-cyclic-AMP phosphodiesterase 4B (Homo sapiens) (UniProt Q07343). Kind of assay: qHTS Assay for Inhibitors of PDE-IV (AID 607; active = well fitted activation curve with a large enough effect in the main read-out, with a control signal flat, not every such curve was filed as active; note: % of control where 0% means no effect). The method in brief: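 Live HEK293 cells with a modified cyclic nucleotide-gated (CNG) channel report intracellular cAMP via membrane-potential dye fluorescence (ex 535/em 590 nm). Endogenous PDE-IV was targeted. Compounds were tested at up to 22.9 uM final; RO 20-1724 100 uM served as control.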

Assay [16] is described as follows: Cellular Toxicity (caspase-3) HepG2 (AID 654).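 Note: cells exposed to compound for 16 hours before reading; 0% = DMSO alone and 100% = caspase signal from 100 µM tamoxifen.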 The method in brief: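 HepG2 cells (1500/well) were treated 16 h at 37 °C in complete medium, then caspase 3/7 activity was read by Caspase-Glo luminescence. Data were normalized to DMSO and 100 uM tamoxifen; AC50 came from Hill-equation fits of qHTS concentration-response.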
A short description of assay [17]: Cellular Toxicity (caspase-3) Jurkat (AID 655).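 Note: cells exposed to compound for 16 h at 37 °C before reading.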 The gist of the method:
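Jurkat cells (5000/well) in complete medium exposed 16 h at 37 C; caspase-3/7 activity read by Caspase-Glo luminescence after 20 min at room temperature. Normalized to DMSO and 100 uM tamoxifen; AC50 from Hill fits.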

A short description of assay [18]: Cellular Toxicity (caspase-3) HUV-EC-C (AID 656).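 Note: 0% = DMSO basal and 100% = 100 µM tamoxifen.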 The method in brief: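 HUV-EC-C cells (1000/well) in complete medium, compound-treated 16 h at 37 °C; caspase-3/7 activity read by Caspase-Glo 3/7 luminescence. Normalized to DMSO (basal) and 100 uM tamoxifen (100%); AC50 from Hill-equation concentration-response fits.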
Assay [19] is described as follows: Cellular Toxicity (caspase-3) SHSY5Y (AID 657). The gist of the method:
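SH-SY5Y human neuroblastoma cells, 1500/well, exposed to compound for 16 hours at 37 °C in complete medium. Caspase-3/7 activity read by Caspase-Glo luminescence after 1 hr at room temperature, normalized to DMSO and 10 uM staurosporine; AC50 from Hill fit.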

The nature of assay [20]: Cellular Toxicity (caspase-3) BJ (AID 658).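 Note: 0% = DMSO basal and 100% = 10 µM staurosporine.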 The gist of the method:
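BJ human foreskin fibroblasts, 1000 cells/well, treated 16 hours at 37 °C in complete medium; caspase 3/7 activity by Caspase-Glo luminescence after 1 hr at room temperature. Normalized to DMSO and 10 uM staurosporine; AC50 from Hill fits.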

The nature of assay [21]: Cellular Toxicity (caspase-3) MRC-5 (AID 659).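 Note: 0% = DMSO basal and 100% = 10 µM staurosporine.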 The gist of the method:
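MRC-5 human normal lung fibroblasts, 1500 cells/well, treated 16 h at 37 °C in complete medium. Caspase 3/7 measured by Caspase-Glo luminescence after 1 h at room temperature. Normalized to DMSO and 10 uM staurosporine; AC50 from Hill fit.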

3',5'-cyclic-AMP phosphodiesterase 4B (Homo sapiens), sequence (Q07343 whole entry, looked up): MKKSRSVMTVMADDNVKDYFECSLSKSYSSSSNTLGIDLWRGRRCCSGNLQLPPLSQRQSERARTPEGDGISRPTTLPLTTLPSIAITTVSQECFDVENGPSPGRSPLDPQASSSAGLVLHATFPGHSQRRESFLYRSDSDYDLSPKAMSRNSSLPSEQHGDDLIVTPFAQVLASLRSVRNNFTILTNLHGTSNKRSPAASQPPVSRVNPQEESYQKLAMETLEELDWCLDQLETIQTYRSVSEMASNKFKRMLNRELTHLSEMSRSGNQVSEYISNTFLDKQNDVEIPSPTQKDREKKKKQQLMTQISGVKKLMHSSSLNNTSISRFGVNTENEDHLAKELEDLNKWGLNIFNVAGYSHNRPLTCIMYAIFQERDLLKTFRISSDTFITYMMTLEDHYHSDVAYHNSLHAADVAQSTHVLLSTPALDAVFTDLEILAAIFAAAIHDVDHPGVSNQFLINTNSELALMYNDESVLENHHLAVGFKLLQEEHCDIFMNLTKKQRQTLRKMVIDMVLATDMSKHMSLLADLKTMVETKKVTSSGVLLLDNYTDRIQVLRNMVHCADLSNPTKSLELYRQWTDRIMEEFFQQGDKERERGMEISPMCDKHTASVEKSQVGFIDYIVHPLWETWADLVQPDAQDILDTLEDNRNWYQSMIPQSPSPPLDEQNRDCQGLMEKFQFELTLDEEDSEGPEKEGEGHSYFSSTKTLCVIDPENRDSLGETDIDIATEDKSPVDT

As to `CN(C)CCOC(c1ccccc1)c1ccccc1` (tested in a mixture with another compound), the activity change, negative = inhibition in assay [1] is 27.4% [at 17.2 µM] and 19.6% [at 17.2 µM]; in assay [7], -93.6% [at 17.2 µM] (active). Besides, the Potency in assay [2] is more than 92 µM; in [3] it was more than 92 µM; in assay [4] it was more than 92 µM; in assay [5] it was more than 92 µM; in assay [6] it was more than 92 µM; in [14] it was 25.1 µM (active). Further, in assay [8], the activity, negative = inhibition was 7.8% [at 17.2 µM] and 0.334% [at 17.2 µM]. Moreover, the Potency entry in assay [9] and in [15] was “inactive” in each case. Moreover, the outcome in [10], in [11], in assay [12], in assay [13], in assay [16] and in assay [17] was inactive. Also, the call in [18], in [19], in assay [20] and in assay [21] was inactive.
